In all, about 16,000 sequences were measured (“rpm ratio (pull-down/input)”: median about 0.5, highest 2% from about 5.5 on). The sample as a whole holds a higher share of the highest values than the screen did.
The sequences below were run against T1, MBP-FoxP3dN (Mus musculus, UniProt Q99JB6 188-423) (assay: PD-seq (MBP pull-down with sequencing); 20 mM Tris-HCl pH 7.5, 100 mM NaCl, 1.5 mM MgCl2, 0.4 uM protein, 0.1 uM dsDNA library, 30 min, room temperature, amylose pull-down; high values mean tight binding). Details: protein: recombinant; tags: His6-MBP; chain copies: 2; dsDNA, one strand shown.
T1 sequence: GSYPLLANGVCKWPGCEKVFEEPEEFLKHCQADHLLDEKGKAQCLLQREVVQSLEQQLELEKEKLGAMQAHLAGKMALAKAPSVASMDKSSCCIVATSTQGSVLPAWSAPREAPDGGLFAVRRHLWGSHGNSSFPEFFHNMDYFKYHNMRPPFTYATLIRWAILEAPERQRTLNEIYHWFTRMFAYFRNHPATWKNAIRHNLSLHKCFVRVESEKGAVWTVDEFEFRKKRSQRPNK
How it was run: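 E. coli-expressed mouse FoxP3 or FoxP1 fragment, N-terminus removed and tagged with His6-MBP, was used at 0.4 µM against 0.1 µM of a Klenow-filled degenerate double-stranded DNA library. After 30 min at room temperature in Tris pH 7.5 buffer with NaCl and MgCl2, complexes were pulled down on amylose resin and washed three times. Binding is pull-down over input reads-per-million enrichment from pooled replicates of the proteinase K-released, PCR-barcoded, Illumina-sequenced DNA.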

Sequence | binding signal
GATGATTGTTCTCCCAGCTGATGAATTGGTTATGTCGAGTAAACAAATTTTCCTAATCTTTCTGTTCAAGCGCCATCTAC | 2.38 RPM ratio (pull-down/input)
GATGATTGTTCTCCCAGCTGATGAATTGTACTTTTCGAGTAAACAAATTTTCCTAATCTTTCTGTTCAAGCGCCATCTAC | 0.551 RPM ratio (pull-down/input)
GATGATTGTTCTCCCAGCTGATGAATTGCCGCCATCGAGTAAACAAATTTTCCTAATCTTTCTGTTCAAGCGCCATCTAC | 2.97 RPM ratio (pull-down/input)
GATGATTGTTCTCCCAGCTGATGAATTCTAGGTATCGAGTAAACAAATTTTCCTAATCTTTCTGTTCAAGCGCCATCTAC | 0.464 RPM ratio (pull-down/input)
GATGATTGTTCTCCCAGCTGATGAATTGTCCTCCTCGAGTAAACAAATTTTCCTAATCTTTCTGTTCAAGCGCCATCTAC | 0.37 RPM ratio (pull-down/input)
GATGATTGTTCTCCCAGCTGATGAATTTATGTTATCGAGTAAACAAATTTTCCTAATCTTTCTGTTCAAGCGCCATCTAC | 3.24 RPM ratio (pull-down/input)
GATGATTGTTCTCCCAGCTGATGAATTTATCTAATCGAGTAAACAAATTTTCCTAATCTTTCTGTTCAAGCGCCATCTAC | 0.706 RPM ratio (pull-down/input)
GATGATTGTTCTCCCAGCTGATGAATTTGCCGCATCGAGTAAACAAATTTTCCTAATCTTTCTGTTCAAGCGCCATCTAC | 1.35 RPM ratio (pull-down/input)
GATGATTGTTCTCCCAGCTGATGAATTCTGTCATTCGAGTAAACAAATTTTCCTAATCTTTCTGTTCAAGCGCCATCTAC | 4.31 RPM ratio (pull-down/input)
GATGATTGTTCTCCCAGCTGATGAATTGCTTCTGTCGAGTAAACAAATTTTCCTAATCTTTCTGTTCAAGCGCCATCTAC | 0.468 RPM ratio (pull-down/input)
GATGATTGTTCTCCCAGCTGATGAATTCGGCACATCGAGTAAACAAATTTTCCTAATCTTTCTGTTCAAGCGCCATCTAC | 0.778 RPM ratio (pull-down/input)
GATGATTGTTCTCCCAGCTGATGAATTTCTTAGGTCGAGTAAACAAATTTTCCTAATCTTTCTGTTCAAGCGCCATCTAC | 0.273 RPM ratio (pull-down/input)
GATGATTGTTCTCCCAGCTGATGAATTTGTTAGTTCGAGTAAACAAATTTTCCTAATCTTTCTGTTCAAGCGCCATCTAC | 7.44 RPM ratio (pull-down/input)
GATGATTGTTCTCCCAGCTGATGAATTACGTGCCTCGAGTAAACAAATTTTCCTAATCTTTCTGTTCAAGCGCCATCTAC | 0.855 RPM ratio (pull-down/input)
GATGATTGTTCTCCCAGCTGATGAATTTAGAGGCTCGAGTAAACAAATTTTCCTAATCTTTCTGTTCAAGCGCCATCTAC | 0.583 RPM ratio (pull-down/input)
GATGATTGTTCTCCCAGCTGATGAATTAACAATGTCGAGTAAACAAATTTTCCTAATCTTTCTGTTCAAGCGCCATCTAC | 0.512 RPM ratio (pull-down/input)
GATGATTGTTCTCCCAGCTGATGAATTATGAAATTCGAGTAAACAAATTTTCCTAATCTTTCTGTTCAAGCGCCATCTAC | 0.632 RPM ratio (pull-down/input)
GATGATTGTTCTCCCAGCTGATGAATTCAAACATTCGAGTAAACAAATTTTCCTAATCTTTCTGTTCAAGCGCCATCTAC | 1.12 RPM ratio (pull-down/input)
GATGATTGTTCTCCCAGCTGATGAATTTCATAGGTCGAGTAAACAAATTTTCCTAATCTTTCTGTTCAAGCGCCATCTAC | 0.343 RPM ratio (pull-down/input)
GATGATTGTTCTCCCAGCTGATGAATTCCGCATCTCGAGTAAACAAATTTTCCTAATCTTTCTGTTCAAGCGCCATCTAC | 6.95 RPM ratio (pull-down/input)
GATGATTGTTCTCCCAGCTGATGAATTTGAGCATTCGAGTAAACAAATTTTCCTAATCTTTCTGTTCAAGCGCCATCTAC | 5.36 RPM ratio (pull-down/input)

Sequence | binding signal
GATGATTGTTCTCCCAGCTGATGAATTGTGGCTGTCGAGTAAACAAATTTTCCTAATCTTTCTGTTCAAGCGCCATCTAC | 1.13 RPM ratio (pull-down/input)
GATGATTGTTCTCCCAGCTGATGAATTCTTTGCCTCGAGTAAACAAATTTTCCTAATCTTTCTGTTCAAGCGCCATCTAC | 0.403 RPM ratio (pull-down/input)
GATGATTGTTCTCCCAGCTGATGAATTCCGCAACTCGAGTAAACAAATTTTCCTAATCTTTCTGTTCAAGCGCCATCTAC | 6.11 RPM ratio (pull-down/input)
GATGATTGTTCTCCCAGCTGATGAATTGAATGATTCGAGTAAACAAATTTTCCTAATCTTTCTGTTCAAGCGCCATCTAC | 0.737 RPM ratio (pull-down/input)
GATGATTGTTCTCCCAGCTGATGAATTGTTTACGTCGAGTAAACAAATTTTCCTAATCTTTCTGTTCAAGCGCCATCTAC | 7.65 RPM ratio (pull-down/input)
GATGATTGTTCTCCCAGCTGATGAATTATTATTGTCGAGTAAACAAATTTTCCTAATCTTTCTGTTCAAGCGCCATCTAC | 2.61 RPM ratio (pull-down/input)
GATGATTGTTCTCCCAGCTGATGAATTTATTGAATCGAGTAAACAAATTTTCCTAATCTTTCTGTTCAAGCGCCATCTAC | 0.822 RPM ratio (pull-down/input)
GATGATTGTTCTCCCAGCTGATGAATTAGCATTTTCGAGTAAACAAATTTTCCTAATCTTTCTGTTCAAGCGCCATCTAC | 4 RPM ratio (pull-down/input)
GATGATTGTTCTCCCAGCTGATGAATTGCGCATTTCGAGTAAACAAATTTTCCTAATCTTTCTGTTCAAGCGCCATCTAC | 8.05 RPM ratio (pull-down/input)
GATGATTGTTCTCCCAGCTGATGAATTCCATAGATCGAGTAAACAAATTTTCCTAATCTTTCTGTTCAAGCGCCATCTAC | 0.239 RPM ratio (pull-down/input)
GATGATTGTTCTCCCAGCTGATGAATTATGGCTCTCGAGTAAACAAATTTTCCTAATCTTTCTGTTCAAGCGCCATCTAC | 0.643 RPM ratio (pull-down/input)
GATGATTGTTCTCCCAGCTGATGAATTCAAGCATTCGAGTAAACAAATTTTCCTAATCTTTCTGTTCAAGCGCCATCTAC | 4.27 RPM ratio (pull-down/input)
GATGATTGTTCTCCCAGCTGATGAATTGTATTGTTCGAGTAAACAAATTTTCCTAATCTTTCTGTTCAAGCGCCATCTAC | 6.04 RPM ratio (pull-down/input)
GATGATTGTTCTCCCAGCTGATGAATTGTATCGGTCGAGTAAACAAATTTTCCTAATCTTTCTGTTCAAGCGCCATCTAC | 0.882 RPM ratio (pull-down/input)
GATGATTGTTCTCCCAGCTGATGAATTGTTAAAATCGAGTAAACAAATTTTCCTAATCTTTCTGTTCAAGCGCCATCTAC | 0.291 RPM ratio (pull-down/input)
GATGATTGTTCTCCCAGCTGATGAATTTGTCATCTCGAGTAAACAAATTTTCCTAATCTTTCTGTTCAAGCGCCATCTAC | 6.03 RPM ratio (pull-down/input)
GATGATTGTTCTCCCAGCTGATGAATTGCTAAAATCGAGTAAACAAATTTTCCTAATCTTTCTGTTCAAGCGCCATCTAC | 0.394 RPM ratio (pull-down/input)
GATGATTGTTCTCCCAGCTGATGAATTTAGCTGTTCGAGTAAACAAATTTTCCTAATCTTTCTGTTCAAGCGCCATCTAC | 1.7 RPM ratio (pull-down/input)
GATGATTGTTCTCCCAGCTGATGAATTCCCACGTTCGAGTAAACAAATTTTCCTAATCTTTCTGTTCAAGCGCCATCTAC | 0.282 RPM ratio (pull-down/input)
GATGATTGTTCTCCCAGCTGATGAATTAAGCGGATCGAGTAAACAAATTTTCCTAATCTTTCTGTTCAAGCGCCATCTAC | 0.341 RPM ratio (pull-down/input)
GATGATTGTTCTCCCAGCTGATGAATTGCTTTTCTCGAGTAAACAAATTTTCCTAATCTTTCTGTTCAAGCGCCATCTAC | 1.42 RPM ratio (pull-down/input)

Sequence | binding signal
GATGATTGTTCTCCCAGCTGATGAATTGCTTATGTCGAGTAAACAAATTTTCCTAATCTTTCTGTTCAAGCGCCATCTAC | 1.87 RPM ratio (pull-down/input)
GATGATTGTTCTCCCAGCTGATGAATTTTGCGATTCGAGTAAACAAATTTTCCTAATCTTTCTGTTCAAGCGCCATCTAC | 2.4 RPM ratio (pull-down/input)
GATGATTGTTCTCCCAGCTGATGAATTCGCATCCTCGAGTAAACAAATTTTCCTAATCTTTCTGTTCAAGCGCCATCTAC | 5.74 RPM ratio (pull-down/input)
GATGATTGTTCTCCCAGCTGATGAATTAGTTTACTCGAGTAAACAAATTTTCCTAATCTTTCTGTTCAAGCGCCATCTAC | 5.83 RPM ratio (pull-down/input)
GATGATTGTTCTCCCAGCTGATGAATTGCGTAATTCGAGTAAACAAATTTTCCTAATCTTTCTGTTCAAGCGCCATCTAC | 1.58 RPM ratio (pull-down/input)
GATGATTGTTCTCCCAGCTGATGAATTGCGCGCATCGAGTAAACAAATTTTCCTAATCTTTCTGTTCAAGCGCCATCTAC | 2.39 RPM ratio (pull-down/input)
GATGATTGTTCTCCCAGCTGATGAATTACACCTCTCGAGTAAACAAATTTTCCTAATCTTTCTGTTCAAGCGCCATCTAC | 0.705 RPM ratio (pull-down/input)
GATGATTGTTCTCCCAGCTGATGAATTTTGTTTGTCGAGTAAACAAATTTTCCTAATCTTTCTGTTCAAGCGCCATCTAC | 7.3 RPM ratio (pull-down/input)
GATGATTGTTCTCCCAGCTGATGAATTAGACTCCTCGAGTAAACAAATTTTCCTAATCTTTCTGTTCAAGCGCCATCTAC | 0.422 RPM ratio (pull-down/input)
GATGATTGTTCTCCCAGCTGATGAATTCTAGACCTCGAGTAAACAAATTTTCCTAATCTTTCTGTTCAAGCGCCATCTAC | 0.236 RPM ratio (pull-down/input)
GATGATTGTTCTCCCAGCTGATGAATTTGGCGGCTCGAGTAAACAAATTTTCCTAATCTTTCTGTTCAAGCGCCATCTAC | 0.668 RPM ratio (pull-down/input)
GATGATTGTTCTCCCAGCTGATGAATTATCGCATTCGAGTAAACAAATTTTCCTAATCTTTCTGTTCAAGCGCCATCTAC | 6.64 RPM ratio (pull-down/input)
GATGATTGTTCTCCCAGCTGATGAATTCAATTGTTCGAGTAAACAAATTTTCCTAATCTTTCTGTTCAAGCGCCATCTAC | 3.36 RPM ratio (pull-down/input)
GATGATTGTTCTCCCAGCTGATGAATTACCACGCTCGAGTAAACAAATTTTCCTAATCTTTCTGTTCAAGCGCCATCTAC | 0.466 RPM ratio (pull-down/input)
GATGATTGTTCTCCCAGCTGATGAATTTTGTTCTTCGAGTAAACAAATTTTCCTAATCTTTCTGTTCAAGCGCCATCTAC | 1.21 RPM ratio (pull-down/input)
GATGATTGTTCTCCCAGCTGATGAATTGTTTATGTCGAGTAAACAAATTTTCCTAATCTTTCTGTTCAAGCGCCATCTAC | 7 RPM ratio (pull-down/input)
GATGATTGTTCTCCCAGCTGATGAATTTTTTGCATCGAGTAAACAAATTTTCCTAATCTTTCTGTTCAAGCGCCATCTAC | 1.37 RPM ratio (pull-down/input)
GATGATTGTTCTCCCAGCTGATGAATTGCCCGAATCGAGTAAACAAATTTTCCTAATCTTTCTGTTCAAGCGCCATCTAC | 0.311 RPM ratio (pull-down/input)
GATGATTGTTCTCCCAGCTGATGAATTACGCCTCTCGAGTAAACAAATTTTCCTAATCTTTCTGTTCAAGCGCCATCTAC | 5.99 RPM ratio (pull-down/input)
GATGATTGTTCTCCCAGCTGATGAATTCTTTGCTTCGAGTAAACAAATTTTCCTAATCTTTCTGTTCAAGCGCCATCTAC | 0.407 RPM ratio (pull-down/input)
GATGATTGTTCTCCCAGCTGATGAATTCATTTGTTCGAGTAAACAAATTTTCCTAATCTTTCTGTTCAAGCGCCATCTAC | 3.73 RPM ratio (pull-down/input)

— PMC12820563, “FoxP3 forms a head-to-head dimer in vivo and stabilizes its multimerization on adjacent microsatellites”
